PubChem BioAssay
Inconclusive results are not listed. Active and inactive are the calls of the source.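 Rule for the calls, unless noted: active = GFP signal, as percent of the solvent control, above the screen mean plus 3 SD, about 149; inconclusive = no reading because the compound's own fluorescence upset strain identification; inactive = the rest.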

How the values were obtained:
[1] = yeast TOR pathway RPL19A-GFP modulators, primary screen, cell-based, S. cerevisiae, multiplex flow cytometry (AID 1862; in the data active = percent of DMSO control GFP below about 86%;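 note: lower values mimic rapamycin by blocking the RPL19A rise seen in DMSO cells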); settings: S. cerevisiae RPL19A-GFP strain, flow cytometry fluorescence, 3 h; at 10 µM; stronger effect = lower value
[2] = modulators of MEP2-GFP levels in yeast, primary screen, S. cerevisiae, multiplex flow cytometry (AID 1867;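 active = GFP response, as percent of the DMSO control, above the screen-wide mean plus 3 SD, about 139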;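 note: median GFP channel fluorescence of barcode-gated MEP2-GFP cells measured by flow cytometry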); settings: S. cerevisiae MEP2-GFP strain, 3 h, at 10 µM, stronger effect = higher value, 100% means same as DMSO wells
[3] = modulators of CIT2-GFP expression in yeast, primary screen, S. cerevisiae, GFP fusion, multiplex flow cytometry (AID 1870;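 active = percent response above a set limit, the screen-wide mean plus 3 SD, cut at about 130% in these data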;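 note: barcoded CIT2-GFP strain pooled with four other GFP strains with rapamycin as positive control; median GFP fluorescence per well over plate mean of DMSO wells so 100% = DMSO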); settings: 3 h, at 10 µM, stronger effect = higher value
[4] = modulators of LAP4-GFP expression in yeast, primary screen, S. cerevisiae, multiplex flow cytometry (AID 1873); settings: 3 h, at 10 µM, stronger effect = higher value
[5] = modulators of AGP1-GFP expression in yeast TOR pathway, primary screen, cell-based, multiplex flow cytometry, S. cerevisiae (AID 1887;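 active = GFP signal above the screen-wide mean plus 3 SD, that is over about 124.5% of the solvent control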;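 note: AGP1-GFP fusion strain of S. cerevisiae within a five-strain barcoded multiplex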); settings: 3 h, at 10 µM, stronger effect = higher value
[6] = inhibitors of CD8+ T cell-vesicle binding, pilot screen, LFA-1/ICAM-1 modulator project, MLPCN validation set, flow cytometry (AID 2523;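 active = response below a set limit, under 55% cells CD8-positive and vesicle-bound, and CD8 cells' 90th-percentile brightness under 279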;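 for vesicle binding response: mean PE anti-B7-1 fluorescence of CD8+ cells relative to row control; 100% = QL9-loaded vesicles with DMSO vehicle in the same plate row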); settings: 2C mouse CD8+ T cells, at 7 µM, stronger effect = lower value; double positive events: measured here: CD8+/vesicle+ event percentage
[7] = molecular target: Integrin beta-1 (Homo sapiens) + Integrin alpha-4 (Homo sapiens) (UniProt P13612+P05556); assay: inhibition of HUTS-21 binding to VLA-4, pilot screen, VLA-4 allosteric modulator project, U937 cells, HUTS-21 mAb, flow cytometry, validation set (AID 2674;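 active = inhibition above 50%, about 3 SD of the validation set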;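 note: antibody binding induced by the VLA-4 ligand LDV present at three times its Kd; 0% = LDV ligand with antibody and no compound and 100% = antibody without LDV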); settings: HUTS-21 LIBS mAb binding, at 6.7 µM, stronger effect = higher value, binding induced by LDV ligand
Sequence of Integrin beta-1 (Homo sapiens) + Integrin alpha-4 (Homo sapiens) (P05556 whole entry, looked up): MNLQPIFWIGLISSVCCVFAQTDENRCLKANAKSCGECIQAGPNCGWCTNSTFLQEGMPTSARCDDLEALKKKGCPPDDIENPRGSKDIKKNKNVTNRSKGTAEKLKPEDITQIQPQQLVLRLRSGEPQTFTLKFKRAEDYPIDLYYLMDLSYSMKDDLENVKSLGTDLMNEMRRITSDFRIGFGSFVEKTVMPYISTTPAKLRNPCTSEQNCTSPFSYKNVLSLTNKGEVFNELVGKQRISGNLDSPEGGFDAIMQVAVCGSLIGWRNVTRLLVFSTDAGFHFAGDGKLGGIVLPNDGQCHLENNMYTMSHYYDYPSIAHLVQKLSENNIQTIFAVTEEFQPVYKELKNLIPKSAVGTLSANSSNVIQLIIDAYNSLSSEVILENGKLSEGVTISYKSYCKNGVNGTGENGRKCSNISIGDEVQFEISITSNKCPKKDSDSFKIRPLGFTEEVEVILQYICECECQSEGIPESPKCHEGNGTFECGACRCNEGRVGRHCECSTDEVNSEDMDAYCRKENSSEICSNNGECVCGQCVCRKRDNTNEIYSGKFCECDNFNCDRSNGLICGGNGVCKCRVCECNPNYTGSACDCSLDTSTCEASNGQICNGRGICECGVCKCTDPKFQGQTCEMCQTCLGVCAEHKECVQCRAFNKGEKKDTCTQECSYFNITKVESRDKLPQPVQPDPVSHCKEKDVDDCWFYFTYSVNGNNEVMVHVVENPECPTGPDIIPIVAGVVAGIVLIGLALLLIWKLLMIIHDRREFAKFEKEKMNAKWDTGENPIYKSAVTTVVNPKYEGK
Sequence of Integrin beta-1 (Homo sapiens) + Integrin alpha-4 (Homo sapiens) (P13612 whole entry, looked up): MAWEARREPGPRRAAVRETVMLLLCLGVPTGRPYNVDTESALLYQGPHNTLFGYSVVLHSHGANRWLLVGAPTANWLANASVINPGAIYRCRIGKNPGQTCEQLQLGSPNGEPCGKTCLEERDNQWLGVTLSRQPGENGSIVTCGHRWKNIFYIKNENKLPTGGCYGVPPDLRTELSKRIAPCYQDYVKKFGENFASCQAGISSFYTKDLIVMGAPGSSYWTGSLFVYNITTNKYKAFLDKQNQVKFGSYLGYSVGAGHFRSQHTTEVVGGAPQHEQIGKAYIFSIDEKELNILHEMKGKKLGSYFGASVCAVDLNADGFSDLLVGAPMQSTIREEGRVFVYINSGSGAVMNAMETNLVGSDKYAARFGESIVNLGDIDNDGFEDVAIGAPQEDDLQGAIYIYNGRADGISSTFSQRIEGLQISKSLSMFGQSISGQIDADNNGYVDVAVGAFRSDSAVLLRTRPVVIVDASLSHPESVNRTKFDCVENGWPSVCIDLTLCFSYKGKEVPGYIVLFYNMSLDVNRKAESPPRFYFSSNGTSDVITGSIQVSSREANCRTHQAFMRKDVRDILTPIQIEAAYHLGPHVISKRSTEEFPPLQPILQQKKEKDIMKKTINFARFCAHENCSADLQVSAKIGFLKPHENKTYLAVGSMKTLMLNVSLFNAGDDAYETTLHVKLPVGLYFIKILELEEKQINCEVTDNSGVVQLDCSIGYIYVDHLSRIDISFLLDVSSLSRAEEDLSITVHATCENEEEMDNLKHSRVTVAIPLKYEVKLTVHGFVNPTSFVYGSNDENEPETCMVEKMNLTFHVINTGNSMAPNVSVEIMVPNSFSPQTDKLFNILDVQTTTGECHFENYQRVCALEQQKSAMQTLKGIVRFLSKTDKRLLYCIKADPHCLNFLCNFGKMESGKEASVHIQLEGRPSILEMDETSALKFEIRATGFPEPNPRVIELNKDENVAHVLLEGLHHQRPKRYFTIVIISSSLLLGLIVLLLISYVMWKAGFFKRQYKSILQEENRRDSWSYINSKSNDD

[8] = superoxide lowering in aged yeast cells, pilot screen, validation compound set (AID 2706;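 active = superoxide response below 65% of plate, a cut near 3 SD across the whole screen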;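 note: yeast exposed to compound for one week at 30 degrees C before staining; 100% = mean of all compound wells on the same plate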); settings: S. cerevisiae aging, superoxide DHE fluorescence; at 10 µM; stronger effect = lower value
[9] = molecular target: Beta-adrenergic receptor kinase 1 (Homo sapiens) (UniProt P25098); assay: GRK2 binders displacing RNA aptamer, biochemical, validation, human GRK2, bead flow cytometry (AID 488806;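 active = aptamer binding inhibition above 30%, about 3 SD of noise from non-fluorescent compounds; inactive = inhibition at or below 30%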); settings: bead-bound GRK2, FAM-aptamer displacement, at 10 µM, stronger effect = higher value
Sequence of Beta-adrenergic receptor kinase 1 (Homo sapiens) (P25098 whole entry, looked up): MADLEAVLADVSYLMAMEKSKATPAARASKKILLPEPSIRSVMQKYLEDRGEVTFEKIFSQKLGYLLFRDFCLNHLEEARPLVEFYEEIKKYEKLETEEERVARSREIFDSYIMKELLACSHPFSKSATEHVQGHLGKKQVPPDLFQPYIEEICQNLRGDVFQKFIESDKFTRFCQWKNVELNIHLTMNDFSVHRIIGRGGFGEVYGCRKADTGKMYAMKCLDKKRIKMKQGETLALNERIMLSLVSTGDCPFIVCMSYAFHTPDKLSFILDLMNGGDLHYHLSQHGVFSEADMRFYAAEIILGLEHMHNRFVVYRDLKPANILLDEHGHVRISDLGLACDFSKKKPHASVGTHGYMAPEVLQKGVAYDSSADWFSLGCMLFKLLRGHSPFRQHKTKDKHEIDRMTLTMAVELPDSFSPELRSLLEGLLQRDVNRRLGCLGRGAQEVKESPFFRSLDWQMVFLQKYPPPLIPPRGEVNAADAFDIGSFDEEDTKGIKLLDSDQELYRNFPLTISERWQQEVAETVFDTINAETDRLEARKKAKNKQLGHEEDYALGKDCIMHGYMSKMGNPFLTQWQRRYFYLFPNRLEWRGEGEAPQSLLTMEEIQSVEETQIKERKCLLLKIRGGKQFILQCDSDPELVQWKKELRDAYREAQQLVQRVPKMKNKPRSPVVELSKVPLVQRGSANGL

[10] = molecular target: Beta-2 adrenergic receptor (Homo sapiens) (UniProt P07550); assay: beta2AR agonists driving receptor internalization, pilot screen, cell-based, FAP fluorogen, flow cytometry, validation set (AID 504459;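 active = percent response above 42, roughly 3 SD of non-fluorescent test compounds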;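 note: agonist-driven loss of surface beta2AR via internalization measured by FAP dye flow cytometry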); settings: Am2.2-beta2AR cells, FAP surface receptor flow cytometry; at 10 µM; stronger effect = higher value
Sequence of Beta-2 adrenergic receptor (Homo sapiens) (P07550 whole entry, looked up): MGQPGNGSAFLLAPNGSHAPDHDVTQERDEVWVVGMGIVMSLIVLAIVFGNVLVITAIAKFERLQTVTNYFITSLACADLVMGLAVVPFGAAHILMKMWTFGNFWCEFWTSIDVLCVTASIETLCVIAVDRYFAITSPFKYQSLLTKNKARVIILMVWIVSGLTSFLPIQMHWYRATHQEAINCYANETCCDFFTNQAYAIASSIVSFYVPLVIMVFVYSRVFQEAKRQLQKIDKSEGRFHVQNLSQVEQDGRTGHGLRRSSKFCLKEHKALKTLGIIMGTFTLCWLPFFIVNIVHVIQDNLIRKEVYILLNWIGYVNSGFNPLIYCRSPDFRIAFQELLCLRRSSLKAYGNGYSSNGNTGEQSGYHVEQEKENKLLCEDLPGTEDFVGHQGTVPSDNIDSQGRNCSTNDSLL

[11] = molecular target: AP-2 complex subunit beta (Homo sapiens) (UniProt P63010); assay: inhibitors of arrestin peptide binding to AP2, pilot screen, biochemical, validation set, GST-AP2 beads, flow cytometry (AID 504541;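 active = inhibition above 54%, about 3 SD of non-fluorescent compounds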;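 note: AP2 carries R879A mutation and is captured from E. coli lysate; bead-bound FITC arrestin peptide fluorescence measuring arrestin peptide binding to AP2; 0% = DMSO wells and 100% = excess unlabeled arrestin peptide control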); settings: FITC arrestin peptide, at 10 µM, stronger effect = higher value, AP2 beta2 appendage fragment, R879A mutant
Sequence of AP-2 complex subunit beta (Homo sapiens) (P63010 whole entry, looked up, the tested form may be a part, one chain of several): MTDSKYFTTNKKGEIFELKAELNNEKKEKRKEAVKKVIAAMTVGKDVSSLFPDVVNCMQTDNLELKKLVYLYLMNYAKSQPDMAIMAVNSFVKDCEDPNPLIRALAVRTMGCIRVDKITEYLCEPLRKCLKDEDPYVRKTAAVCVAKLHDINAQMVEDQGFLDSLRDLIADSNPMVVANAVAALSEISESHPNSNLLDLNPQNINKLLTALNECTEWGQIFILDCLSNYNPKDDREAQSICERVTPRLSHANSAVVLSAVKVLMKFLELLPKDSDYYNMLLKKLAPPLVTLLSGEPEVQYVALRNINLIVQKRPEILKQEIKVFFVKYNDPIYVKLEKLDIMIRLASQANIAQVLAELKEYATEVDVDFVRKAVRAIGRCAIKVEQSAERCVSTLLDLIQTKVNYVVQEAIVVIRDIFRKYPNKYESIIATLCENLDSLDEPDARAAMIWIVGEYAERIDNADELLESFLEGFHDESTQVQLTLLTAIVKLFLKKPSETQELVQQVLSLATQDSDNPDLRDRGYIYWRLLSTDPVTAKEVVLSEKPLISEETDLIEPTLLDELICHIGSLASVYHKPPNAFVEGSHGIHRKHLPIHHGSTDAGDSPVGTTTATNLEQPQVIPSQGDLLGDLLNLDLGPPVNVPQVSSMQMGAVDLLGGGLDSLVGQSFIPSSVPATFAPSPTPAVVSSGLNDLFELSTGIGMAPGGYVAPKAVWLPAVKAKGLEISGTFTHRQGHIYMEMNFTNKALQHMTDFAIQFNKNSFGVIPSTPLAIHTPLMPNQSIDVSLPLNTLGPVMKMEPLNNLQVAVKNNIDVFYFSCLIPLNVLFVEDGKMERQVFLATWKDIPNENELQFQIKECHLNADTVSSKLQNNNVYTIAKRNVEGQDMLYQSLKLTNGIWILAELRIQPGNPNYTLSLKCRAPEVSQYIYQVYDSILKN

[12] = yeast V-ATPase proton transport modulators, S. cerevisiae, pHLuorin, HTS validation (AID 504600; in the data active = response above about 15%;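 note: plate controls were DMSO for no effect and reference compound for full effect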); settings: S. cerevisiae pHLuorin cytosolic pH, at 10 µM, stronger effect = higher value
[13] = test system: anti-desmoglein-3 scFv antibody binding to human DSG3; assay: inhibitors of anti-DSG3 scFv binding to DSG3, pilot screen, biochemical, validation compound set, bead-based, flow cytometry (AID 588368;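 active = binding below the plate cutoff, the plate median minus 3 SD, with a reading above zero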;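 note: signal is the median channel fluorescence of bead-bound GFP antibody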); settings: Protein G beads, DSG3-Fc, scFv-GFP binding, at 10 µM, stronger effect = lower value
[14] = inhibitors of fungal efflux pumps CDR1, CDR2, MDR1, pilot screen, validation compound set, multiplex, phenotypic (AID 588506;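 active = efflux inhibition above 0.42, the validation set average plus 4 SD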;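 note: Nile Red retained in cells so higher fluorescence means more efflux inhibition; 0 = negative control wells and 1 = enniatin B 25 µM full block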); settings: S. cerevisiae pump-expressing triplex, Nile Red efflux flow cytometry; at 10 µM; stronger effect = higher value; the pumps come from Candida albicans
[15] = molecular target: ATP-binding cassette sub-family B member 6 (Homo sapiens) (UniProt Q9NP58); assay: ABCB6 transporter inhibitors, pilot screen, K562-ABCB6 cells, flow cytometry, validation set (AID 588550;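 active = inhibition above the screen-wide mean plus 3 SD, about 51%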;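 note: 0% = DMSO wells and 100% = benzethonium chloride 70 µM positive control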); settings: K562-ABCB6 porphyrin accumulation, 1 h, at 10 µM, stronger effect = higher value
Sequence of ATP-binding cassette sub-family B member 6 (Homo sapiens) (Q9NP58 whole entry, looked up): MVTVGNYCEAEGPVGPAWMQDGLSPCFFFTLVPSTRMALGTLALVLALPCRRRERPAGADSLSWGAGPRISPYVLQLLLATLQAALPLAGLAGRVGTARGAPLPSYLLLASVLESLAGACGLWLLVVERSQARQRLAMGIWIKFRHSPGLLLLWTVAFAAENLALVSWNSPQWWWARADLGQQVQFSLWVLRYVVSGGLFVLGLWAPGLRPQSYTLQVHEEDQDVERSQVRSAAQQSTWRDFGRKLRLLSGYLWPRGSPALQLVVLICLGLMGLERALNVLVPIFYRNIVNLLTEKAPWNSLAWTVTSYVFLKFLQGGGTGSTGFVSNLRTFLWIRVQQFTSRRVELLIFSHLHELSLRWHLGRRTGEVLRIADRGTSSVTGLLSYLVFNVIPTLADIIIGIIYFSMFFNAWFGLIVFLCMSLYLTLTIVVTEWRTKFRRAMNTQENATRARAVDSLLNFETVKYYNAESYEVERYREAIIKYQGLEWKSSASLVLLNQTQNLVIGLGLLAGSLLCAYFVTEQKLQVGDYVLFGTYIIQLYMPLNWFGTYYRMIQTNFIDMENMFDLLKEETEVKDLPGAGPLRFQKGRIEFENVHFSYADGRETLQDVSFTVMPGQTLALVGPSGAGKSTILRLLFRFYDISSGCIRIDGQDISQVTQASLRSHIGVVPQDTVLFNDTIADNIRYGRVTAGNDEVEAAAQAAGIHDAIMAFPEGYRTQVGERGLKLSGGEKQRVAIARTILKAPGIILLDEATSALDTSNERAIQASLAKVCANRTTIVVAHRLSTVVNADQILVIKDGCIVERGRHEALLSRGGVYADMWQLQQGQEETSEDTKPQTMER

[16] = promoters of myeloid differentiation in arrested cells, primary screen, cell-based, GFP/MAC1 double positive, flow cytometry, validation set (AID 588685;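 active = differentiation response of at least 50%, scaled between solvent and reference control, from cells with both markers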;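 note: compound exposure lasts four days before antibody staining and flow analysis; 0% = DMSO wells and 100% = 5 µM fulvestrant positive control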); settings: ER-HoxA9 marrow cells, stronger effect = higher value, normalized: vehicle 0, fulvestrant 100

CC(=O)N1CCN(c2ccc(NC(=O)/C=C/c3ccccc3)cc2)CC1
percent of DMSO control GFP [1]: 103% (inactive)
GFP response vs DMSO [2]: 98.7% (inactive)
percent response of DMSO control [3]: 105% (inactive)
GFP response vs DMSO [4]: 100% (inactive)
GFP response, % of DMSO [5]: 108% (inactive)
double positive events [6]: 63.1%
vesicle binding response [6]: 168% (inactive)
inhibition [7]: 2.93% (inactive)
superoxide response (% of plate) [8]: 76% (inactive)
aptamer binding inhibition [9]: -3% (inactive)
response [10]: 3.43% (inactive)
inhibition [11]: -6.59% (inactive)
response [12]: 3.19% (inactive)
binding (% of control) [13]: 107% (inactive)
efflux inhibition (fraction of control) [14]: 0.39 (inactive)
inhibition [15]: -1% (inactive)
differentiation response [16]: -11.9% (inactive)

O=C(O)CCCCCNC(=O)Nc1ccc2c(c1)OCCO2
percent of DMSO control GFP [1]: 101% (inactive)
GFP response vs DMSO [2]: 115% (inactive)
percent response of DMSO control [3]: 112% (inactive)
GFP response vs DMSO [4]: 77% (inactive)
GFP response, % of DMSO [5]: 91.2% (inactive)
double positive events [6]: 49.7%
vesicle binding response [6]: 207% (inactive)
inhibition [7]: -12% (inactive)
superoxide response (% of plate) [8]: 105% (inactive)
aptamer binding inhibition [9]: -3% (inactive)
response [10]: -9.55% (inactive)
inhibition [11]: -7.04% (inactive)
response [12]: -4.4% (inactive)
binding (% of control) [13]: 108% (inactive)
efflux inhibition (fraction of control) [14]: 0.12 (inactive)
inhibition [15]: 7% (inactive)
differentiation response [16]: -3.28% (inactive)

C/C=C(/C(=C/C)c1ccc(O)cc1)c1ccc(O)cc1
percent of DMSO control GFP [1]: 90.4% (inactive)
GFP response vs DMSO [2]: 135% (inactive)
percent response of DMSO control [3]: 95.2% (inactive)
GFP response vs DMSO [4]: 81.4% (inactive)
GFP response, % of DMSO [5]: 87.7% (inactive)
double positive events [6]: 63.9%
vesicle binding response [6]: 170% (inactive)
inhibition [7]: 8.4% (inactive)
superoxide response (% of plate) [8]: 91.4% (inactive)
aptamer binding inhibition [9]: 2% (inactive)
response [10]: -4.98% (inactive)
inhibition [11]: 13.1% (inactive)
response [12]: -1.75% (inactive)
binding (% of control) [13]: 101% (inactive)
efflux inhibition (fraction of control) [14]: 0.48 (active)
inhibition [15]: 4% (inactive)
differentiation response [16]: -7.37% (inactive)

O=C1CC[C@@H](CN(Cc2ccccc2)Cc2cn[nH]c2-c2cc3ccccc3o2)N1
percent of DMSO control GFP [1]: 101% (inactive)
GFP response vs DMSO [2]: 108% (inactive)
percent response of DMSO control [3]: 99.6% (inactive)
GFP response vs DMSO [4]: 110% (inactive)
GFP response, % of DMSO [5]: 114% (inactive)
double positive events [6]: 63.1%
vesicle binding response [6]: 198% (inactive)
inhibition [7]: -4.52% (inactive)
superoxide response (% of plate) [8]: 93.3% (inactive)
aptamer binding inhibition [9]: 5% (inactive)
response [10]: 40.3% (inactive)
inhibition [11]: 2.07% (inactive)
response [12]: 3.87% (inactive)
binding (% of control) [13]: 101% (inactive)
efflux inhibition (fraction of control) [14]: 0.38 (inactive)
inhibition [15]: 1% (inactive)
differentiation response [16]: -7.94% (inactive)

COc1ccc(OC(C)C(=O)Nc2ccccc2F)cc1 (stereo not given)
percent of DMSO control GFP [1]: 102% (inactive)
GFP response vs DMSO [2]: 99.7% (inactive)
percent response of DMSO control [3]: 102% (inactive)
GFP response vs DMSO [4]: 108% (inactive)
GFP response, % of DMSO [5]: 99.3% (inactive)
double positive events [6]: 58.4%
vesicle binding response [6]: 151% (inactive)
inhibition [7]: 25.7% (inactive)
superoxide response (% of plate) [8]: 90.6% (inactive)
aptamer binding inhibition [9]: 0% (inactive)
response [10]: 6.77% (inactive)
inhibition [11]: -5.67% (inactive)
response [12]: 0.03% (inactive)
binding (% of control) [13]: 104% (inactive)
efflux inhibition (fraction of control) [14]: -0.15 (inactive)
inhibition [15]: 8% (inactive)
differentiation response [16]: -6.03% (inactive)

COc1ccc(C2C3=C(OC(C)=O)c4ccccc4C3=Nc3c2c(=O)n(C)c(=O)n3C)cc1 (stereo not given)
percent of DMSO control GFP [1]: 105% (inactive)
GFP response vs DMSO [2]: 94.6% (inactive)
percent response of DMSO control [3]: 106% (inactive)
GFP response vs DMSO [4]: 105% (inactive)
GFP response, % of DMSO [5]: 103% (inactive)
double positive events [6]: 58.8%
vesicle binding response [6]: 127% (inactive)
inhibition [7]: 1.59% (inactive)
superoxide response (% of plate) [8]: 98.4% (inactive)
aptamer binding inhibition [9]: -1% (inactive)
response [10]: -14.8% (inactive)
inhibition [11]: 0.59% (inactive)
response [12]: -2.42% (inactive)
binding (% of control) [13]: 102% (inactive)
efflux inhibition (fraction of control) [14]: -0.02 (inactive)
inhibition [15]: 4% (inactive)
differentiation response [16]: -11.9% (inactive)

CC(=O)c1c[nH]c2ccc(C)cc2c1=O
percent of DMSO control GFP [1]: 97.4% (inactive)
GFP response vs DMSO [2]: 99.6% (inactive)
percent response of DMSO control [3]: 97.7% (inactive)
GFP response vs DMSO [4]: 114% (inactive)
GFP response, % of DMSO [5]: 94.9% (inactive)
double positive events [6]: 60.8%
vesicle binding response [6]: 228% (inactive)
inhibition [7]: -85.1% (inactive)
superoxide response (% of plate) [8]: 104% (inactive)
aptamer binding inhibition [9]: 0% (inactive)
response [10]: -3.59% (inactive)
inhibition [11]: 34.1% (inactive)
response [12]: -1.39% (inactive)
binding (% of control) [13]: 101% (inactive)
efflux inhibition (fraction of control) [14]: -0.31 (inactive)
inhibition [15]: 1% (inactive)
differentiation response [16]: -18.4% (inactive)

O=C(NCCc1c[nH]c2ccccc12)OCCSS(=O)(=O)O
percent of DMSO control GFP [1]: 101% (inactive)
GFP response vs DMSO [2]: 101% (inactive)
percent response of DMSO control [3]: 108% (inactive)
GFP response vs DMSO [4]: 102% (inactive)
GFP response, % of DMSO [5]: 100% (inactive)
double positive events [6]: 66.8%
vesicle binding response [6]: 1060% (inactive)
inhibition [7]: -6.68% (inactive)
superoxide response (% of plate) [8]: 106% (inactive)
aptamer binding inhibition [9]: 3% (inactive)
response [10]: -2.85% (inactive)
inhibition [11]: -1.88% (inactive)
response [12]: 3.36% (inactive)
binding (% of control) [13]: 99.7% (inactive)
efflux inhibition (fraction of control) [14]: -0.07 (inactive)
inhibition [15]: 7% (inactive)
differentiation response [16]: 2.2% (inactive)

COc1ccc(CN2CCCCC2C(=O)Nc2ccc(OC)c(OCC(C)C)c2)cc1OC (stereo not given)
percent of DMSO control GFP [1]: 100% (inactive)
GFP response vs DMSO [2]: 103% (inactive)
percent response of DMSO control [3]: 101% (inactive)
GFP response vs DMSO [4]: 90.7% (inactive)
GFP response, % of DMSO [5]: 104% (inactive)
double positive events [6]: 54.3%
vesicle binding response [6]: 29% (active)
inhibition [7]: -0.45% (inactive)
superoxide response (% of plate) [8]: 95% (inactive)
aptamer binding inhibition [9]: 2% (inactive)
response [10]: -10.2% (inactive)
inhibition [11]: 18.5% (inactive)
response [12]: -0.65% (inactive)
binding (% of control) [13]: 95.9% (inactive)
efflux inhibition (fraction of control) [14]: -0.35 (inactive)
inhibition [15]: 4% (inactive)
differentiation response [16]: 2.2% (inactive)

CCOC(=O)n1c(=O)oc2ccccc21
percent of DMSO control GFP [1]: 97% (inactive)
GFP response vs DMSO [2]: 104% (inactive)
percent response of DMSO control [3]: 102% (inactive)
GFP response vs DMSO [4]: 102% (inactive)
GFP response, % of DMSO [5]: 107% (inactive)
double positive events [6]: 62.5%
vesicle binding response [6]: 196% (inactive)
inhibition [7]: 6.55% (inactive)
superoxide response (% of plate) [8]: 105% (inactive)
aptamer binding inhibition [9]: 7% (inactive)
response [10]: -19.8% (inactive)
inhibition [11]: -0.08% (inactive)
response [12]: 10.2% (inactive)
binding (% of control) [13]: 107% (inactive)
efflux inhibition (fraction of control) [14]: 0.08 (inactive)
inhibition [15]: 3% (inactive)
differentiation response [16]: -4.99% (inactive)
